Counter-ions that a name gives are not always drawn. ± gives the standard deviation of the averaged measurements. Over roughly 1,300 compounds, “normalised cell viability” has its median near 1; the lowest 2% begin near 0.15. Only a selection was taken, and the lowest values are over-represented in it overall.
Tested on: V-C8 + BRCA2 (BRCA2-proficient hamster cells)
Experiment: normalised cell viability (fraction of plate median); higher = more viable cells (less toxic)
Conditions: 5 µM
In short: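 Library drugs, held as 10 mM stocks in DMSO, were diluted to 5 μM in 100 μl medium and added to 96-well plates of V-C8 hamster cells, either lacking BRCA2 or with BRCA2 restored, 24 h after seeding. Plates ran for 3 days (screen 1) or 6 days (screen 2), alongside solvent-only wells. Viability came from a resazurin readout, median-plate normalised, as the mean of triplicate wells.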

SMILES | normalised cell viability (treatment time: 3 days) | normalised cell viability (treatment time: 6 days)
COC(=O)Nc1nc2cc([S+]([O-])c3ccccc3)ccc2[nH]1 (stereo not given) [Oxfendazol] | 0.74 ± 0.055 | 0.827 ± 0.05
CCCCCN(CCCCC)C(=O)C(CCC(=O)O)NC(=O)c1ccc(Cl)c(Cl)c1 (stereo not given) [Lorglumide sodium salt] | 1 ± 0.032 | 1.04 ± 0.015
O=C(OCCOCCO)c1ccccc1Nc1cccc(C(F)(F)F)c1 [Etofenamate] | 0.988 ± 0.045 | 0.987 ± 0.061
Nc1c2c(nc3ccccc13)CCCC2 [Tacrine hydrochloride] | 0.905 ± 0.038 | 1.09 ± 0.014
CCCN(CCC)C(=O)C(CCC(=O)O)NC(=O)c1ccccc1 (stereo not given) [Proglumide] | 0.993 ± 0.11 | 0.986 ± 0.14
CN(C)CCC=C1c2ccccc2C=Cc2ccccc21 [Cyclobenzaprine hydrochloride] | 1.06 ± 0.062 | 1.08 ± 0.034
C1CCC(C(CC2CCCCN2)C2CCCCC2)CC1 (stereo not given) [Perhexiline maleate] | 0.135 ± 0.0029 | 0.125 ± 0.015
CC(C)/N=c1\cc2n(-c3ccc(Cl)cc3)c3ccccc3nc-2cc1Nc1ccc(Cl)cc1 [Clofazimine] | 0.274 ± 0.021 | 0.346 ± 0.037
COC(=O)Nc1nc2ccc(SC(C)C)cc2[nH]1 [Methiazole] | 0.231 ± 0.016 | 0.245 ± 0.017
CCCOc1ccc2[nH]c(NC(=O)OC)nc2c1 [Oxibendazol] | 0.18 ± 0.0021 | 0.194 ± 0.0035
C[C@H]1O[C@H](O[C@H]2[C@H](O)[C@@H](O)[C@@H](O[C@H]3[C@H](O)[C@@H](O)C(O)O[C@@H]3CO)O[C@@H]2CO)[C@H](O)[C@@H](O)[C@@H]1N[C@H]1C=C(CO)[C@@H](O)[C@H](O)[C@H]1O (stereo not given in full) [Acarbose] | 0.928 ± 0.072 | 1.03 ± 0.056
NCC[C@H](O)C(=O)N[C@@H]1C[C@H](N)[C@@H](O[C@H]2O[C@H](CN)[C@@H](O)[C@H](O)[C@H]2O)[C@H](O)[C@H]1O[C@H]1O[C@H](CO)[C@@H](O)[C@H](N)[C@H]1O [Amikacin hydrate] | 0.584 ± 0.023 | 0.699 ± 0.089
COc1ccc2[nH]cc(CCNC(C)=O)c2c1 [Melatonin] | 1.22 ± 0.097 | 0.928 ± 0.048
COC(=O)Nc1nc2cc(Sc3ccccc3)ccc2[nH]1 [Fenbendazole] | 0.183 ± 0.0078 | 0.179 ± 0.017
CN1[C@@H]2CC[C@H]1C[C@@H](OC(=O)c1c[nH]c3ccccc13)C2 [Tropisetron HCl] | 1.05 ± 0.12 | 1.24 ± 0.074
CCCCCCCCCCCCCCCC[N+](C)(C)CCN(Cc1ccc(OC)cc1)c1ncccn1 [Thonzonium bromide] | 0.787 ± 0.094 | 0.74 ± 0.19
Cc1nnc(SCC2=C(C(=O)O)N3C(=O)[C@@H](NC(=O)Cn4cnnn4)[C@H]3SC2)s1 [Cefazolin sodium salt] | 1.1 ± 0.034 | 1.01 ± 0.12
COc1cc2c(cc1OC)C(=O)C(CC1CCN(Cc3ccccc3)CC1)C2 (stereo not given) [Donepezil hydrochloride] | 1.007 ± 0.0092 | 1.05 ± 0.074
CNC(=O)c1c(I)c(C(=O)NCC(=O)Nc2c(I)c(C(=O)O)c(I)c(C(=O)NCCO)c2I)c(I)c(N(C)C(C)=O)c1I [Ioxaglic acid] | 1 ± 0.058 | 1.11 ± 0.086
Nc1c2ccccc2nc2ccccc12 [Aminacrine] | 0.139 ± 0.0043 | 0.156 ± 0.024
CNC[C@H](O)[C@@H](O)[C@H](O)[C@H](O)CO [Meglumine] | 0.938 ± 0.094 | 0.983 ± 0.037
CN1C2CCCC1CC(NC(=O)c1nn(C)c3ccccc13)C2 (stereo not given) [Granisetron] | 1.03 ± 0.036 | 1.01 ± 0.017
CC(=O)OC[C@H]1O[C@@H]([S-])[C@H](OC(C)=O)[C@@H](OC(C)=O)[C@@H]1OC(C)=O.CCP(CC)CC.[Au+] [Auranofin] | 0.126 ± 0.0085 | 0.128 ± 0.012

SMILES | normalised cell viability (treatment time: 3 days) | normalised cell viability (treatment time: 6 days)
COC(=O)Nc1nc2cc(C(=O)c3ccc(F)cc3)ccc2[nH]1 [Flubendazol] | 0.168 ± 0.017 | 0.167 ± 0.0085
O=C(Nc1ccc([N+](=O)[O-])cc1Cl)c1cc(Cl)ccc1O [Niclosamide] | 0.139 ± 0.0082 | 0.127 ± 0.0065
NC12CC3CC(CC(C3)C1)C2 [Adamantamine fumarate] | 0.885 ± 0.035 | 0.95 ± 0.053
CCN(CC)CCOC(=O)C1(c2ccc([N+](=O)[O-])cc2)CCCC1 [Nitrocaramiphen hydrochloride] | 1.06 ± 0.024 | 1.038 ± 0.0056
C[N+](C)(C)CCOC(N)=O [Carbachol] | 0.953 ± 0.043 | 1.01 ± 0.036
CCOCCn1c(N2CCCN(C)CC2)nc2ccccc21 [Emedastine] | 1.07 ± 0.11 | 1.06 ± 0.032
CCOC(=O)OC(C)OC1=C(C(=O)Nc2ccccn2)N(C)S(=O)(=O)c2ccccc21 (stereo not given) [Ampiroxicam] | 1 ± 0.034 | 0.994 ± 0.079
CCCCCNC(=N)N/N=C/c1c[nH]c2ccc(OC)cc12 [Tegaserod maleate] | 0.1362 ± 0.0013 | 0.155 ± 0.022
Cc1cc2cc3c(C)cc(=O)oc3c(C)c2o1 [Trioxsalen] | 0.991 ± 0.036 | 0.818 ± 0.12
c1ccc2c(c1)CCCc1cc(NCCN3CCOCC3)nnc1-2 | 0.803 ± 0.038 | 0.87 ± 0.091
O=C(NCCO[N+](=O)[O-])c1cccnc1 [Nicorandil] | 1.11 ± 0.072 | 1.11 ± 0.13
Cc1onc(-c2ccccc2)c1C(=O)N[C@@H]1C(=O)N2[C@@H]1SC(C)(C)[C@@H]2C(=O)O [Oxacillin sodium] | 1.04 ± 0.042 | 0.989 ± 0.025
CCCC1O[C@@H]2C[C@H]3[C@@H]4CCC5=CC(=O)C=C[C@]5(C)[C@H]4[C@@H](O)C[C@]3(C)[C@]2(C(=O)CO)O1 (stereo not given in full) [Budesonide] | 0.9516 ± 0.0071 | 0.936 ± 0.024
CCCN[C@H]1CCc2nc(N)sc2C1 [Pramipexole] | 0.9625 ± 0.0076 | 0.987 ± 0.022
CC(C)Cn1cnc2c(N)nc3ccccc3c21 [Imiquimod] | 1.02 ± 0.042 | 1.019 ± 0.0077
CC[C@@H](CO)NCCN[C@@H](CC)CO [Ethambutol dihydrochloride] | 1.05 ± 0.058 | 1 ± 0.011
Nc1ccc(C(=O)NCC(=O)O)cc1 [Aminohippuric acid] | 1.04 ± 0.027 | 1.11 ± 0.076
CC1(C)OC(=O)NC1=O [Dimethadione] | 1.08 ± 0.064 | 0.964 ± 0.043
O=C(O)CCc1nc(-c2ccccc2)c(-c2ccccc2)o1 [Oxaprozin] | 1.06 ± 0.11 | 1.12 ± 0.078
Nc1ccn([C@@H]2O[C@H](CO)[C@@H](O)C2(F)F)c(=O)n1 [Gemcitabine] | 0.212 ± 0.014 | 0.183 ± 0.0099
COC(=O)Nc1nc2cc(C(=O)c3cccs3)ccc2[nH]1 [Nocodazole] | 0.143 ± 0.0097 | 0.132 ± 0.01
COC(=O)Nc1nc2cc(C(=O)c3ccccc3)ccc2[nH]1 [Mebendazole] | 0.163 ± 0.013 | 0.151 ± 0.0072

From the supplement of paper PMC6609913
